Compound activity from PubChem BioAssay.
BioA inh = M. tuberculosis BioA enzyme inhibitors, primary screen, biochemical, plate reader, single point, HTS. 7,8-diaminopelargonic acid synthase BioA (Mycobacterium tuberculosis). purified M. tuberculosis BioA enzyme. inhibition, % at 9.99 µM. hit rate 0.096% among 360,000; in the data active = inhibition above about 40%
FBA Mtb inh = Mtb FBA enzyme inhibitors, primary screen, biochemical, fluorescence, strain H37Rv; Fructose-bisphosphate aldolase (Mycobacterium tuberculosis (strain ATCC 25618 / H37Rv)), …; purified M. tuberculosis FBA, fluorescence read-out; inhibition, % at 1 µM; hit rate 2.3% among 360,000
Target sequence (P9WQA3 whole entry, looked up): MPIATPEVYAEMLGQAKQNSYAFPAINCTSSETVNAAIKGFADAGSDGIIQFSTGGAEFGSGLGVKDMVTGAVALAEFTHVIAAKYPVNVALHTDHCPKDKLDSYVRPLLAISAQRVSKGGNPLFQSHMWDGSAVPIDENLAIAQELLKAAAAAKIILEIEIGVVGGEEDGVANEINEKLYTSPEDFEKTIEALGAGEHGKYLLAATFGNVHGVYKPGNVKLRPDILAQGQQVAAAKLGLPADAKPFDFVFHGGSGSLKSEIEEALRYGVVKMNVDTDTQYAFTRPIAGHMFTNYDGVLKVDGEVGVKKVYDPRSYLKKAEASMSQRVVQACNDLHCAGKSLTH
GDH-TPI counter-1 = GDH-TPI coupling enzyme inhibitors, primary screen, artefact control for M. tuberculosis FBA inhibitor project, biochemical, absorbance, full deck | GDH-TPI coupled enzyme counterscreen, NADH absorbance | inhibition, % at 4.8 µM | hit rate 1.2% among 360,000; in the data active = inhibition above about 30%
Vc quorum ag = inducers of Vibrio cholerae quorum light production without autoinducers, primary screen, BH1578 luxS cqsA deficient, single point. V. cholerae BH1578 lux reporter, luminescence, 6 h. activation, % at 18.7 µM. hit rate 0.16% among 350,000. AID 588436, 2011; in the data active = activation mostly above about 9.7%, no sharp cut-off
Mtb FBA inh conf = M. tuberculosis aldolase blockers, biochemical, fluorescence, strain H37Rv, confirmation. shares compounds with FBA Mtb inh. purified M. tuberculosis FBA, fluorescence read-out. inhibition, % at 1 µM. hit rate 78% among 5,600. AID 651616, 2012
GDH-TPI counter-2 = GDH-TPI coupling enzyme inhibitors, artefact control for M. tuberculosis FBA inhibitor project, biochemical, fluorescence, high throughput | shares compounds with FBA Mtb inh | GDH-TPI coupled enzyme counterscreen | inhibition, % at 1 µM | hit rate 81% among 5,600; in the data active = inhibition above about 10%
Large screens that a line does not name were inactive (follow-up assays come after a bar, where shown). A selection: hits, their analogues and other compounds. The true share with any hit is near 3%. Cut-off read from the data, not from the text of the source, unless noted: active = inhibition above about 27%; inactive = the rest.

Cc1ccc(-c2c(C#N)c(N)nc3c2CCCCCC3)o1	FBA Mtb inh 31 | Mtb FBA inh conf 51 | GDH-TPI counter-2 38
Cc1ccc(/C(O)=C2\C(=O)C(=O)N(C)C2c2ccc(Br)cc2)cc1 (stereo unspecified)	none
COc1ccc2c(COC(=O)[C@@H]3CCCN3S(=O)(=O)c3ccc(Cl)cc3)cc(=O)oc2c1	FBA Mtb inh 51 | Mtb FBA inh conf 102 | GDH-TPI counter-2 76
CC1Cc2ccccc2N1C(=O)c1cc2c(=O)n3ccccc3nc2n1C (stereo unspecified)	none
COc1ccc(N2CCN(C(=O)Cc3cccs3)CC2)cc1	none
N#CCSc1nc(-c2ccccc2)cs1	none
CCOC(=O)c1cn(Cc2cccc(Cl)c2)c2cc(C)nn2c1=O	FBA Mtb inh 28.0 (no result: BioA inh) | Mtb FBA inh conf 67.0 | GDH-TPI counter-2 52.6
Cc1cc(NC(C)c2ccccc2)n2ncc(-c3ccccc3)c2n1 (stereo unspecified)	FBA Mtb inh 33 | Mtb FBA inh conf 41 | GDH-TPI counter-2 30
Cc1ccc(S(=O)(=O)N(C)C[C@H]2Oc3ccc(NC(=O)NC4CCCCC4)cc3C(=O)N([C@H](C)CO)C[C@@H]2C)cc1	none (no result: FBA Mtb inh, GDH-TPI counter-1, Vc quorum ag)
COCC(=O)Nc1ccc2c(c1)[C@H]1C[C@@H](CC(=O)N(C)C)O[C@@H](CO)[C@H]1O2	none (no result: FBA Mtb inh, GDH-TPI counter-1, Vc quorum ag)
CC(=O)Nc1ccc(C2C(=O)c3ccccc3C2=O)cc1	none
O=C(Cn1cc(COc2ccc(Br)cc2)nn1)c1ccc(O)cc1	none
CCCCn1nc2cc(C(=O)NCCc3cccs3)ccc2c1OCC	FBA Mtb inh 62 | Mtb FBA inh conf 125 | GDH-TPI counter-2 103
CC(=O)Nc1ccc(NC(=O)CSc2nncn2C)cc1	none
CCCN(CC(=O)Nc1cc(Cl)ccc1Cl)C(=O)/C=C/c1cc(OC)ccc1OC	FBA Mtb inh 39 | Mtb FBA inh conf active | GDH-TPI counter-2 active
Cc1c(C)c2ccc(OC(C)C(=O)N3CC[C@@]4(O)CCCC[C@H]4C3)c(C)c2oc1=O (stereo partly specified)	FBA Mtb inh 69 | Mtb FBA inh conf 53 | GDH-TPI counter-2 41
O=C(O)COc1ccc2c3c(c(=O)oc2c1)CCC3	FBA Mtb inh 96 | Mtb FBA inh conf 72 | GDH-TPI counter-2 47
CC(=O)Nc1cc(NC(C)=O)cc(-c2nc3ccccc3[nH]2)c1	none
CC1(C)Cc2nc(N)c(C(=O)NCCO)cc2CO1	FBA Mtb inh 98 | Mtb FBA inh conf active | GDH-TPI counter-2 active
COC(=O)C1=CN(Cc2ccc(OC)cc2)C=C(C(=O)OC)C1c1cc(OC)c(OC)c(OC)c1	FBA Mtb inh 48.4 | Mtb FBA inh conf 87.7 | GDH-TPI counter-2 63.8
Cc1cc(-c2ccccc2)[nH]c(=O)c1C#N	FBA Mtb inh 69 (no result: BioA inh) | Mtb FBA inh conf 67 | GDH-TPI counter-2 52
Cc1ccc(NC(=O)Nc2cccc(Cl)c2)c(C(=O)O)c1	FBA Mtb inh 94 (no result: BioA inh) | Mtb FBA inh conf 104 | GDH-TPI counter-2 78
CCc1nccc2c1[nH]c1ccccc12	FBA Mtb inh 81 | Mtb FBA inh conf active | GDH-TPI counter-2 161
Cc1ccc(/C=C(/C#N)C(=O)NC(C)c2ccccc2)o1 (stereo unspecified)	none
COCCCn1c(N)c(C(=O)Nc2sc3c(c2C(=O)OC)CCCC3)c2nc3ccccc3nc21	none
Cc1noc(C)c1NC(=O)N(C)C[C@@H]1Oc2ccc(NC(=O)C3CC3)cc2CC(=O)N([C@@H](C)CO)C[C@H]1C	none (no result: FBA Mtb inh, GDH-TPI counter-1, Vc quorum ag)
CCCCn1nc2cc(C(=O)N(CC)c3ccc(OC)cc3)ccc2c1OCC	FBA Mtb inh 28 | Mtb FBA inh conf 112 | GDH-TPI counter-2 87
Cc1ccc(C(=O)N2CCCC(C(F)(F)F)C2)cc1S(=O)(=O)N1CCCCC1 (stereo unspecified)	none
CN1CCN(C(=O)CSc2nc(-c3cccs3)ccc2C#N)CC1	FBA Mtb inh 50 | Mtb FBA inh conf active | GDH-TPI counter-2 active
CCCNC(=O)C[C@@H]1CC[C@@H]2[C@H](COC[C@@H](O)CN2C(=O)c2ccccn2)O1	none (no result: FBA Mtb inh, GDH-TPI counter-1, Vc quorum ag)
CC(C)NC(=O)c1cc2c(-c3ccc(Cl)cc3)nn(C)c2s1	none
